Test results as given in ChEMBL document CHEMBL4513216, “Probing the Open Global Health Chemical Diversity Library for Multistage-Active Starting Points for Next-Generation Antimalarials” (ACS Infect Dis, 2020).
Hit rate of the full screen: of about 69,000 compounds, about 8,600 (12%) showed an effect of 50% or more. The entries come from a sample that favours strong results as a whole.

Each compound was assayed on Plasmodium berghei (assay: Screen against P. berghei liver stage (PbLuc), transformed with Luciferase, at 10uM). Conditions: tested at 10 uM.
Format: functional, HepG2

Compound | INHIBITION [%]
COc1ncccc1CNC(=O)N1CCC(CN2CCOCC2)CC1 | 29.4
Cc1ncc(C)c(N2Cc3cnn(Cc4ccc(F)cc4)c3C2)n1 | 32.5
O=C(c1ccc(Oc2cccnc2)cc1)N1CCN(CCO)CC1 | 40.6
COc1ncccc1NC(=O)N(Cc1ccc(C(N)=O)cc1)C1CC1 | -35.7
O=C(CC1CCCCC1)N1CCN(C(=O)NCc2ccccn2)CC1 | 12.7
O=C(CN(Cc1cccnc1)CC1CCCO1)Nc1ccc(F)cc1 (stereo not drawn) | 21.6
CNS(=O)(=O)c1cccc(C(C)NCc2nccn2C(C)C)c1 (stereo not drawn) | 23.5
COc1ccc2c(c1)OCC(CNC(=O)c1ccc3[nH]nnc3c1)C2 (stereo not drawn) | 4.52
COc1cc(CSc2nnc(N)n2C2CC2)ccc1SC | 0.348
Cn1cc(N2C(=O)CC[C@@H]3[C@H]2CCN3C(=O)c2cscn2)cn1 | 52
CCCSc1nn(CCCN(C)C)c2nc3sc(C)c(CC)c3c(=O)n12 | 11.6
Cc1cnn(CCNCC(O)c2ccc(C(F)(F)F)cc2)c1 (stereo not drawn) | 23.3
CCC(CC)C(=O)NS(=O)(=O)c1ccc(C#N)cc1C(F)(F)F | 11.9
COC(=O)c1ccc(NC(C)c2ccc3c(c2)CCC(=O)N3)nn1 (stereo not drawn) | 19.7
CC(C)N1CCCC(CN(C)c2ccc(Cn3ccnc3)cn2)C1 (stereo not drawn) | -23.4
COc1nc2c(cc1C(=O)NCCc1nc3c(s1)CCC3)CCC2 | -6.04
Cc1c(CN2CCc3[nH]cnc3C2C(=O)O)[nH]c2ccc(F)cc12 (stereo not drawn) | 1.56
O=C(c1ccncc1)N1CCC(c2nc(O)cc(-c3cccnc3)n2)C1 (stereo not drawn) | 48.9
CCC(=O)N1CCC(Cc2cc(Nc3ncccn3)ncn2)CC1 | 49.6
COc1ccc(C(=O)NCc2ccc(C(=O)O)o2)cc1 | 10.6
COc1ccc(NC(=O)C2CC2)cc1OCc1cccnc1 | 34.1
O=C(NCCCC(=O)N1Cc2ccccc2C1)NCc1cccnc1 | 66.3

Compound | INHIBITION [%]
Cc1cc(C)n(C2CN(c3nc(N)nc4c3CCCC4)C2)n1 | 34.1
CC(CN(C)Cc1cccc(-n2cccn2)c1)C(F)(F)F (stereo not drawn) | 17.735
Cc1nccn1-c1cccc(C2CCCN(C3CCCC3)C2)n1 (stereo not drawn) | 36.7
COc1ccccc1CNC(=O)CN(C)C(C)c1ccon1 (stereo not drawn) | -13.6
Cc1nnc(NC(=O)NC2CCOc3ccccc32)s1 (stereo not drawn) | 13.5
CC(C)(C)CC(=O)NCC(=O)Nc1ccn(CCCn2ccnc2)n1 | 23.1
COc1ccc(CN2CCC3(CC2)CCN(c2cnn(C)c2)C3=O)cc1 | 43.9
O=C(CN1CCCS1(=O)=O)Nc1cccc(COC2CCCCC2)c1 | 55.5
Cc1cc(CNCC2CNc3ccnn3C2)no1 (stereo not drawn) | 31
Cc1nnc(Nc2cccc(C3CCN(Cc4ncc[nH]4)CC3)n2)s1 | -12.9
Cc1ccc(CNCC2Cn3nncc3CO2)s1 (stereo not drawn) | 54.8
CN1CCCCc2c1nc1c(c2N)CCCC1 | 53.3
CCc1nnc(CN(C)c2cc(C)nc3c(C)c(C)nn23)o1 | 36.7
Cn1nc(N2CCCC(C(=O)Nc3nc4ccccc4s3)C2)ccc1=O (stereo not drawn) | 82.2
CC(C)C(c1cccnc1)N(C)C(=O)Cc1ccc(O)cc1 (stereo not drawn) | -30
Cc1cc(C2CCCN(CC(=O)N3CCc4ccccc43)C2)n[nH]1 (stereo not drawn) | 15.2
O=C(CCc1ccsc1)N1CCCCC1Cn1cccn1 (stereo not drawn) | -23.9
COCC[C@]1(O)CCN(CC(=O)NCc2ccccc2C)C[C@H]1C | 46.3
COc1ccc2nnc(CCC(=O)NCc3cccn3C)n2n1 | 9.57
COc1ccc(C(=O)NC2CCN(c3ncccn3)CC2)cc1F | 46.1
O=C(c1ccc2c(c1)OCO2)N1CCCC(n2ccnc2)C1 (stereo not drawn) | -9.37
COCCN1CCc2cc(C(=O)NC(C)C)c(NCC(C)C)nc2CC1 | 74.9

Compound | INHIBITION [%]
CNCC1CCC(c2cc(CN(C)S(=O)(=O)N(C)C)n(C)n2)CC1 (stereo not drawn) | 44.3
Cc1ccc(NC(=O)CNc2ccccc2C(N)=O)c(C)c1 | 39.1
Cc1cc(OCc2cccc(F)c2)ccc1NC(=O)C(C)NC(N)=O (stereo not drawn) | 48.3
CC(C)n1cc(CN(Cc2ccc(F)cc2)CC2CCCO2)cn1 (stereo not drawn) | 18.4
CN1CCN(CCO)C(=O)C12CCN(c1nccs1)CC2 | 23.1
O=C1CC2(CCCCN2C(=O)c2ccoc2)CN1Cc1ccccc1 (stereo not drawn) | 24.8
COc1cccc2c(=O)n(C3CCNCC3)cnc12 | 57.3
O=c1[nH]ncc(NCCOc2ccc3c(c2)OCO3)c1Cl | 20.3
OCCN1CCC(F)(F)C2(CCN(c3cccnc3)C2)C1 (stereo not drawn) | 60.2
COCCO[C@H]1CCN(C(=O)NC2CC2)[C@H]1Cc1cnn(C)c1 | 62.8
c1c2c(nn1CC1CC1)C(CNC1CCOCC1)OCC2 (stereo not drawn) | 15.3
O=C(COCC1CCCO1)N(Cc1cccnc1)c1ccc(F)cc1 (stereo not drawn) | 53.3
Cn1nc(C(=O)NCc2ccccc2C(F)(F)F)c2c1CCS(=O)(=O)C2 | 45.8
COc1c[nH]c(C(=O)N2CCN(c3ccc(Cl)cc3)CC2)cc1=O | 13.9
OC(COCc1cccs1)CSc1nnc2ccccn12 (stereo not drawn) | 56.5
Cc1ccsc1C(CNC(=O)c1cc(=O)c2ccccc2[nH]1)N(C)C (stereo not drawn) | -38.6
COc1cccc2c(=O)n(Cc3cccnc3)cnc12 | -20
CCC(CC)C(=O)NC1CCCc2nc(N3CCOCC3)ncc21 (stereo not drawn) | 7.52
N#Cc1cnc(N2Cc3cnn(Cc4ccc(F)cc4)c3C2)nc1N | 61.2
CS(=O)(=O)NC[C@@H]1OC[C@H]2CN(C(=O)c3ccccn3)CC[C@H]21 | -2.17
CC(C)c1nccn1C(C)C(=O)N1CCN(c2ccccc2Cl)CC1 (stereo not drawn) | 64.6
NC(=O)C1(Cc2ccccc2-c2cncnc2)CCCNC1 (stereo not drawn) | 12.915

Compound | INHIBITION [%]
CC(C)NC(=O)CNC(C)c1c(F)cccc1Cl (stereo not drawn) | 31.2
CC(=O)NCc1cc2n(n1)CCN(Cc1cccc(Cl)c1F)C2 | 10.7
O=C(N1CCCC1)N1Cc2nccn2CC(CN2CCCC2)C1 (stereo not drawn) | 42.6
Cc1cc(C(=O)NCc2cc(C)oc2C)no1 | -13
Cc1nc(C)n(CC2CN(CCOc3cccc(C#N)c3)CCO2)n1 (stereo not drawn) | -5.07
COc1ccc(C[C@H]2CN(c3cc(OC)ncn3)CC[C@@H]2OC)cc1 | 55.5
Cc1cccc(C)c1OCCNC(=O)C(C)n1cncn1 (stereo not drawn) | -42.3
COC1CCN(C(=O)Nc2ccccc2)CC(=O)N(C)c2ccccc21 (stereo not drawn) | 55.5
Cc1cc(C)n(C2CCCN(C(=O)CCc3nccs3)C2)n1 (stereo not drawn) | 21.6
COCc1cnc2n1CCN(C(=O)c1oc3ccccc3c1C)C2C (stereo not drawn) | 52.1
Cc1ccc(-c2nc(C3CCN(C(=O)c4ccn(C)n4)CC3)no2)cn1 | -26.7
CC(C)c1nc(CN(CC(N)=O)C(C)C)cs1 | 31.8
COc1ccc(CNc2cccnc2-n2cccn2)cc1OC | 23.9
Cc1ccccc1C(C#N)NC(=O)CCCOc1cccnc1 (stereo not drawn) | 31.2
COc1ccc(OCc2nc(C(=O)N3CC(O)C3)co2)cc1 | 33.5
CCc1nccn1CC(=O)N1C[C@@H]2CC[C@H]1CN(S(=O)(=O)N(C)C)C2 | 17
CC(C)CN1CCC2(C=C(C(=O)NC3CC3)c3ccccc32)CC1 | 27.2
COc1cc(C2(C(=O)NC3CCC4(CC3)OCCO4)CC2)ccc1C | 10.3
CC(C)(C)c1noc(-c2ccnc(-n3cnc(C(=O)O)c3)c2)n1 | -6.73
CC(NC(=O)NC1CCN(Cc2ccncc2)CC1)c1cccc(F)c1 (stereo not drawn) | 13
Fc1ccc(F)c(CN2CCC(c3cnccn3)CC2)c1 | 34.1
CCc1ccc(O)c(C(=O)NC2CCN(Cc3ccncc3)CC2)c1 | 48.9

Compound | INHIBITION [%]
Cc1cccc2c1ccn2CC(=O)NC[C@@H]1CCCN2CCCC[C@H]12 | 51.9
Cc1ccc(NC(=O)CN[C@H](C(N)=O)C(C)C)cc1F | 10.7
Cc1ccc(CN2CCN(CC(=O)Nc3ccc4nsnc4c3)CC2)o1 | 46.1
CC(C)(C)CC(=O)N1CCc2sccc2C1 | -46.6
COCCCN1CCN(C(=O)C(c2cccc(F)c2)N(C)C)CC1 (stereo not drawn) | 50.1
CC(=O)N1CCN(c2cnnc(N3CCCC3)c2)CC1 | 31.9
COCCN1CC2(CCCN(C(=O)CCCc3cccs3)C2)CCC1=O (stereo not drawn) | 25.1
CC(C)(C)C(=O)NC(c1nccs1)C1CCN(CC2CCCCC2)CC1 (stereo not drawn) | 41.5
CCc1nc(N)nc(N(C)Cc2nncn2CCOC)c1C | 73.5
O=C(c1cccnc1O)N1CCN(Cc2ccccc2F)CC1 | 54.1
Cn1cc(NC(=O)CNC(=O)N2CCN(c3ccc(Cl)cc3)CC2)cn1 | 28.5
Cc1nc(CNC(=O)NCC(O)c2ccccc2)cs1 (stereo not drawn) | 11.2
CCc1cc(C(=O)N2CCC(c3cc4ncccc4cn3)CC2)on1 | 20.8
O=S(=O)(N1CCOCC1)N1CCCC1Cn1cccn1 (stereo not drawn) | -5.71
CC(C)N(Cc1ccccc1)Cc1nnsc1Cl | -37.8
CC(CNC(=O)c1ccc(F)cc1I)N1CCCC1 (stereo not drawn) | 55.8
CN(C)[C@@H]1CO[C@H](CNC(=O)c2cccs2)[C@H]1O | 44.1
Cc1cccc(Nc2nccnc2C2CCCN(CC(=O)N(C)C)C2)n1 (stereo not drawn) | 36.7
O=C(O)c1nnn(-c2cccc(C(F)(F)F)c2)c1-c1ccncc1 | 65.6
COc1ccc(NC(=O)C(C)(C)C)cc1OCc1cccnc1 | 43.4
